# A number with no mark means an inactive call. Inconclusive results are not listed. Where a call stands in place of a potency, no number is given. The source made the active and inactive calls. Unless noted, the call rests on the fitted dose curve; in most records, active means well fitted curve in the direction sought with a large enough effect; inconclusive means small, poorly fitted or top-dose-only effect, or another doubt; inactive means no such curve, though single readings can be large; an effect the other way counts as inactive or inconclusive.
# Experiments:
# [1] = Primary qHTS for inhibitors of MERS-S pseudo-typed particle cell entry (AID 1479149; calls by dose curve; further: nearly all actives have a fitted effect of over 60% in size); conditions: outcome: dose series up to 57.1 µM unless noted
# [2] = VSVG counterscreen qHTS to identify inhibitors of SARS-CoV-2 cell entry (AID 1645847; calls by dose curve; further: potency means the concentration at half of the fitted maximal effect; nearly all actives have a fitted effect of over 65% in size)
# Method in brief: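 HEK293-ACE2 cells (Expi293F, human ACE2) pretreated 1 h with compound, then infected with MLV-based VSV-G pseudotyped particles for 48 h at 37 C; luciferase luminescence normalized to VSV-G PP and bald PP wells.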
# [3] = target: Cytochrome P450 3A4 (Homo sapiens) (UniProt P08684); assay: qHTS Assay for Inhibitors and Substrates of Cytochrome P450 3A4 (AID 884); further: nearly all actives have a fitted effect of over 50% in size; further: potency means the concentration at half of the fitted maximal effect
# Method in brief: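 Luminescent readout of luciferin produced by CYP3A4 (20 nM) dealkylation of Luciferin-PPXE, 25 uM (its KM). NADPH-driven reaction ran 60 min at RT after 10 min compound preincubation; data scaled to 57 uM ketoconazole as 100% inhibition.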
# [4] = target: Cytochrome P450 3A4 (Homo sapiens) (UniProt P08684); assay: qHTS Assay for Activators of Cytochrome P450 3A4 (AID 885); further: nearly all actives have a fitted effect of over 65% in size
# Method in brief: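 Activators are scored by enhanced luminescence from CYP3A4 conversion of luciferin-PPXE (25uM, equal to KM) to luciferin, after 60 min at RT with an NADPH-regenerating system.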
# [5] = target: ATP-dependent 6-phosphofructokinase (Trypanosoma brucei brucei) (UniProt O15648); assay: qHTS Assay to Find Inhibitors of T. brucei phosphofructokinase: hit validation (AID 492961);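 further: luminescence reports ADP formed as PFK phosphorylates fructose-6-phosphate with ATP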
# Method in brief: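 Reaction: 0.1 M triethanolamine pH 8.0, 5 mM MgCl2, F6P 0.5 mM, ATP 0.1 mM, PFK 1.25 nM, 45 min RT. Read-out: ADP-Glo luminescence. Analysis: concentration-response fits, classed by r2 and efficacy.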
# 3D7 = assay: qHTS profiling for inhibitors of Plasmodium falciparum proliferation (AID 504749); further: nearly all actives have a fitted effect of over 60% in size; conditions: P. falciparum in erythrocytes, SYBR Green DNA, 72 h; series mostly up to 28.7 µM
# Method in brief: (§1)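 Quantitative HTS: compounds pinned into medium, infected erythrocytes added (0.3% parasitemia, 2.5% hematocrit), 72 h culture at 37 C under 5% CO2. Saponin/Triton lysis with SYBR Green I, overnight RT, then fluorescence read.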
# CP247 = assay: as above; conditions: P. falciparum in erythrocytes, SYBR Green DNA, 72 h; series mostly up to 28.7 µM
# Method in brief: as §1
# CP268 = assay: as above; conditions: P. falciparum in erythrocytes, SYBR Green DNA, 72 h; series mostly up to 28.7 µM
# Method in brief: as §1
# ECU = assay: as above; conditions: P. falciparum in erythrocytes, SYBR Green DNA, 72 h; series mostly up to 28.7 µM
# Method in brief: as §1
# PC49 = assay: as above; conditions: P. falciparum in erythrocytes, SYBR Green DNA, 72 h; series mostly up to 28.7 µM
# Method in brief: as §1
# W2 = assay: as above; conditions: P. falciparum in erythrocytes, SYBR Green DNA, 72 h; series mostly up to 12.8 µM
# Method in brief: as §1
# [6] = target: Guanine nucleotide-binding protein G(i) subunit alpha-1 (Homo sapiens) (UniProt P63096); assay: qHTS Assay for Inhibitors of RGS12 GoLoco Motif Activity (Green Fluorophore) (AID 879);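 further: negative values mean loss of peptide binding seen as reduced polarization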
# Method in brief: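 A drop in FITC polarization marked displacement of the FITC-tagged RGS12 GoLoco peptide (10 nM) from Gαi1 (50 nM). Compounds were incubated 10 min at room temperature in Tris pH 7.5 buffer containing 150 mM NaCl, 0.1 mM GDP and 0.05% NP40; unlabeled peptide titration served as control.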
# [7] = target: Pyruvate kinase (Leishmania mexicana) (UniProt Q27686); assay: qHTS Validation Assay for Inhibitors of Leishmania Mexicana Pyruvate Kinase (AID 945); further: potency means the concentration at half of the fitted maximal effect
# Method in brief: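 qHTS eight-point titrations against 0.2 nM LmPYK (E451W) in imidazole buffer pH 7.2 with 0.5 mM PEP, 0.1 mM ADP; 1 h, room temperature. Readout: PKLight luminescence, normalized to neutral DMSO wells.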
# [8] = target: Pyruvate kinase PKM (Homo sapiens) (UniProt P14618); assay: qHTS Assay for Activators of Human Muscle Pyruvate Kinase (AID 954; active means well fitted curve in the direction sought with a large enough effect, not every such curve was filed as active)
# Method in brief: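 PKM2, human, >95% pure, 0.1 nM; PEP 0.5 mM (Km), ADP 0.1 mM; 50 mM imidazole pH 7.2, 50 mM KCl, 0.01% Tween 20, 0.05% BSA; 1 h RT; luciferase luminescence readout.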
# [9] = target: Alpha-galactosidase (Coffea arabica) (UniProt Q42656); assay: Counterscreen for Glucocerebrosidase Inhibitors: qHTS Assay for Coffee Bean alpha-Galactosidase at pH 4.5 (AID 957)
# Method in brief: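 Enzyme is added first (2 nM final), then compounds titrated from 0.7 nM to 77 uM, then 80 uM 4-methylumbelliferyl alpha-D-galactopyranoside; after 20 min at room temperature a pH 10 NaOH/glycine stop precedes fluorescence reading at 365/440 nm.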
# [10] = target: alpha-glucosidase (Oryza sativa, rice) (UniProt Q653V4); assay: Counterscreen for Glucocerebrosidase Inhibitors: qHTS Assay for Rice alpha-Glucosidase at pH 5.0 (AID 997)
# Method in brief: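 Endpoint fluorogenic assay at pH 5.0: compounds (0.7 nM to 77 uM) titrated against 4 nM rice enzyme and 400 uM 4-MU-alpha-glucoside for 20 min at room temperature; NaOH/glycine stop, read ex 365/em 440 nm, Hill-fitted AC50.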
# [11] = target: Alpha-galactosidase (Coffea arabica) (UniProt Q42656); assay: Counterscreen for Glucocerebrosidase Inhibitors: qHTS Assay for Coffee Bean alpha-Galactosidase at pH 5.9 (AID 998)
# Method in brief: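 In 50 mM citric acid pH 5.9 with 0.005% Tween-20, coffee bean enzyme hydrolyses 80 uM 4-MU alpha-D-galactopyranoside over 20 min at RT. Activity is normalized to controls; AC50 comes from Hill-modelled concentration-response data.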
# [12] = AP1 Signaling Pathway (AID 357; active means well fitted curve in either direction with a large enough effect, not every such curve was filed as active;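 further: ME-180 reporter cells stimulated with EGF at its EC50 level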)
# Method in brief: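 Beta-lactamase reporter under AP-1 response element, ME-180 background. Stimulus: EC50 EGF. Compound exposure 5 h, 37 °C. Detection: CCF4, 2.5 h RT, 460/530 nm. Values: AC50 from titration.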
# [13] = NFAT Signaling Pathway (AID 444; active means well fitted curve in either direction with a large enough effect, not every such curve was filed as active;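 further: carbachol stimulus at about its EC50 of 1 µM final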); conditions: Jurkat NFAT-bla M1, carbachol, beta-lactamase ratio, 5 h; at 38 µM (top of the series)
# Method in brief: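 Jurkat cells carrying an NFAT-driven β-lactamase reporter and co-transfected muscarinic M1 receptor were treated with compound plus carbachol (1 uM final, an EC50 level) for 5 h at 37 °C. CCF4 loading followed for 1 h at RT; 460/530 nm ratio gave %activity.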
# [14] = Stat Signaling Pathway (AID 446; active means well fitted curve in either direction with a large enough effect, not every such curve was filed as active;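 further: ME-180 cervical cancer cells given 40 pM IL-6 alongside compound; SIE-controlled beta-lactamase reporter measured as 460/530 nm FRET emission ratio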)
# Method in brief: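 Emission at 460 and 530 nm (excitation 405 nm) reports SIE-controlled beta-lactamase in ME-180 cells. Cells received compound with 40 pM IL-6 for 5 hrs at 37 C; data scaled between 300 pM IL-6 and 125 nM JAK-inhibitor controls.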
# Chain of Pyruvate kinase PKM (Homo sapiens) (P14618 whole entry, looked up): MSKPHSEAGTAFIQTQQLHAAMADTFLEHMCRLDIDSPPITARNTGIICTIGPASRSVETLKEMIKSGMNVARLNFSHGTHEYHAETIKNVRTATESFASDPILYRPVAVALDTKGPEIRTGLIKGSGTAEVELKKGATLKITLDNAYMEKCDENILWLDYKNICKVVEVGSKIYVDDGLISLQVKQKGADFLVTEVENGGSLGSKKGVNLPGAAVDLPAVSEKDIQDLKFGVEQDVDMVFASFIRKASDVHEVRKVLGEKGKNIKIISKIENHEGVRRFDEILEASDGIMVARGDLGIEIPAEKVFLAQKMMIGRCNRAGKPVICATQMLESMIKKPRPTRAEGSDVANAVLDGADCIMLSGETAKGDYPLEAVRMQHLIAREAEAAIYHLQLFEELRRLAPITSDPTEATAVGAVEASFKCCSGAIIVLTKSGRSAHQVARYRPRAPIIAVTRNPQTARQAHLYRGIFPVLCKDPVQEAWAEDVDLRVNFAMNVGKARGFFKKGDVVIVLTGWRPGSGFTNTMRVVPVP
# Chain of Alpha-galactosidase (Coffea arabica) (Q42656 whole entry, looked up): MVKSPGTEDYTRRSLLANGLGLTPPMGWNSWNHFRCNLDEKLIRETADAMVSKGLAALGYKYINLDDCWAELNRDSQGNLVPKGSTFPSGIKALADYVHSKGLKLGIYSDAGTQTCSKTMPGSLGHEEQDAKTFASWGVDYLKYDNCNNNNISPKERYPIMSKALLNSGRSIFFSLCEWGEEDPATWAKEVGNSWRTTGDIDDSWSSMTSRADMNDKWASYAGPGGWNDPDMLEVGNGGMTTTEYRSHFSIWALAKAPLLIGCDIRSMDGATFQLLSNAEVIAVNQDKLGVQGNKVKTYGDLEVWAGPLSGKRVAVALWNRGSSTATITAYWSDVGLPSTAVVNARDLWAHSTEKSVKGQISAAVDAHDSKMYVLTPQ
# Chain of Guanine nucleotide-binding protein G(i) subunit alpha-1 (Homo sapiens) (P63096 whole entry, looked up): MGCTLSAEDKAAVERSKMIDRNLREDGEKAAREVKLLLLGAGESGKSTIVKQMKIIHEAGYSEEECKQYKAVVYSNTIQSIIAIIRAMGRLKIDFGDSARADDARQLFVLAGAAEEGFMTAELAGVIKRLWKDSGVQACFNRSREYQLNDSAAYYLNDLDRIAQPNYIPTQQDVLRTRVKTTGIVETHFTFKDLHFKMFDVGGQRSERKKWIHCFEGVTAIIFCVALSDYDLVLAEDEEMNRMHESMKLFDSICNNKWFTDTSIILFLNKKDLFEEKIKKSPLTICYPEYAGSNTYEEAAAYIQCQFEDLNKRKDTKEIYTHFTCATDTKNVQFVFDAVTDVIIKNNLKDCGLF
# Chain of Pyruvate kinase (Leishmania mexicana) (Q27686 2-499 E452W): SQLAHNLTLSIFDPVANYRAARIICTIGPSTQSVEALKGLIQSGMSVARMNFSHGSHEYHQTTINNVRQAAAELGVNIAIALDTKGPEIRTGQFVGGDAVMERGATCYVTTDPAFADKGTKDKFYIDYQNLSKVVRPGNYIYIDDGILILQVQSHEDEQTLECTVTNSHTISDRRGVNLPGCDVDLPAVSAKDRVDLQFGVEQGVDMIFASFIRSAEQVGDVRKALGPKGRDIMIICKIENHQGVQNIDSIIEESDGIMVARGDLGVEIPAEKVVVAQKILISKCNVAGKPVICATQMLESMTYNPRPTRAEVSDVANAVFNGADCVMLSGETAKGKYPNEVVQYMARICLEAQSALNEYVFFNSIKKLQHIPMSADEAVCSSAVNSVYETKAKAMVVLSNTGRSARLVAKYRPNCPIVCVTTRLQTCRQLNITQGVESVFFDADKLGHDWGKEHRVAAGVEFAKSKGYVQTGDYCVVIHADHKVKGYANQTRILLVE
# Chain of Cytochrome P450 3A4 (Homo sapiens) (P08684 whole entry, looked up): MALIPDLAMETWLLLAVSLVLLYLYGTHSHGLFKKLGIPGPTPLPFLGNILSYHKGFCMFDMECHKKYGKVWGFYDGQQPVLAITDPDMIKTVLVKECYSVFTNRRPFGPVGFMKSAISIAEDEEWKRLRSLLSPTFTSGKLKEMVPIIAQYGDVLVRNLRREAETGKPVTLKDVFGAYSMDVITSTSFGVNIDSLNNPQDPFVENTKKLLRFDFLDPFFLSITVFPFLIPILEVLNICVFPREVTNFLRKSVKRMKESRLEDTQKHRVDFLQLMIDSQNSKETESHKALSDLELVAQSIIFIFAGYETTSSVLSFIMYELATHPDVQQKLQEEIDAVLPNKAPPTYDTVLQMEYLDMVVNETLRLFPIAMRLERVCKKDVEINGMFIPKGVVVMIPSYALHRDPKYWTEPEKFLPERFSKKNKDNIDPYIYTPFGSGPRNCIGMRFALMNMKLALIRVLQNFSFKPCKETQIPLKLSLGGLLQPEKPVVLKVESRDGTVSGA
# Chain of ATP-dependent 6-phosphofructokinase (Trypanosoma brucei brucei) (O15648 whole entry, looked up): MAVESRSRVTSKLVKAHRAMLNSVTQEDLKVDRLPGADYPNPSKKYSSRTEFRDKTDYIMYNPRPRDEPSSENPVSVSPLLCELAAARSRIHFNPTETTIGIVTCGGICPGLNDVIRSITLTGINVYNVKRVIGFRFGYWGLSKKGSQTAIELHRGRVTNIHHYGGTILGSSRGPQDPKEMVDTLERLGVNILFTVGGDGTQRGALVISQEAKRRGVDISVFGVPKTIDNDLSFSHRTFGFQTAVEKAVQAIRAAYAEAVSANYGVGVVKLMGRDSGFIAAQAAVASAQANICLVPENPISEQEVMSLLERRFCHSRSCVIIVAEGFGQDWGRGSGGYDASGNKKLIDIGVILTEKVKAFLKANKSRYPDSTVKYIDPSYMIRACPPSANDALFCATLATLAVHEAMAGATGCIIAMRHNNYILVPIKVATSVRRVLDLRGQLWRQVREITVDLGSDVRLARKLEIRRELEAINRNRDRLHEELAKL
structure (smiles),measurement,setting,value
C=C(C)[C@@H]1CCC(C)=C[C@H]1c1c(O)cc(CCCCC)cc1O,Potency,[1],inactive
same,Potency,[2],24100 nM (active)
Cc1c(N)nc([C@H](CC(N)=O)NC[C@@H](N)C(N)=O)nc1C(=O)N[C@H](C(=O)N[C@@H](C)[C@H](O)[C@@H](C)C(=O)N[C@@H](C(=O)NCCc1nc(-c2nc(C(=O)NCCC[S+](C)C)cs2)cs1)[C@@H](C)O)C(O[C@H]1O[C@H](CO)[C@H](O)[C@@H](O)[C@H]1O[C@H]1O[C@H](CO)[C@@H](O)[C@H](OC(N)=O)[C@@H]1O)c1cnc[nH]1 (stereo partly drawn),Potency,[2],34.1 nM (active)
C/C=C(\C)C(=O)N[C@@H](c1ccccc1)[C@@H](O)C(=O)O[C@H]1C[C@@]2(O)[C@@H](OC(=O)c3ccccc3)[C@@H]3[C@]4(OC(C)=O)CO[C@@H]4C[C@H](O)[C@@]3(C)C(=O)[C@H](OC(C)=O)C(=C1C)C2(C)C,Potency,[2],108 nM (active)
CO[C@H]1CCC(O[C@H]2C[C@H]([C@]3(C)CC[C@]4(C[C@H](O)[C@@H](C)[C@@H]([C@@H](C)/C=C(\C)C(=O)[C@H](C)C[C@H](C)C(=O)O)O4)O3)O[C@]3(O[C@@H]([C@H]4O[C@@](O)(CO)[C@H](C)C[C@@H]4C)C[C@@H]3C)[C@@H]2C)O[C@@H]1C (stereo partly drawn),Potency,[2],607 nM (active)
CC(C)(O)/C=C\C(=O)[C@](C)(O)[C@H]1[C@H](O)C[C@]2(C)[C@@H]3CC=C4[C@@H](C=C(O)C(=O)C4(C)C)[C@]3(C)C(=O)C[C@@]12C,Potency,[3],398 nM (active)
same,"activity change, positive = activation",[4],-93.2% [at 11.4 µM]
CCCC[N+]1(C)C2CC(OC(=O)C(CO)c3ccccc3)CC1C1OC12 (stereo not drawn),Potency,[5],inactive
same,Potency,3D7,inactive
same,Potency,CP247,inactive
same,Potency,CP268,inactive
same,Potency,ECU,inactive
same,Potency,PC49,inactive
same,Potency,W2,inactive
CO[C@H]1O[C@@H]2O[C@@]3(C)CC[C@H]4[C@H](C)CC[C@@H]([C@@H]1C)[C@@]24OO3,Potency,[1],inactive
CC(C)(O)C1C2OC(=O)C1[C@]1(O)C[C@H]3O[C@]34C(=O)O[C@H]2[C@]14C (stereo partly drawn) (tested in a mixture with another compound),Potency,[5],inactive
same,Potency,3D7,inactive
same,Potency,CP247,inactive
same,Potency,CP268,inactive
same,Potency,ECU,inactive
same,Potency,PC49,inactive
same,Potency,W2,inactive
CCCCN1C2CCC1CC(OC(c1ccc(F)cc1)c1ccc(F)cc1)C2 (stereo not drawn),outcome,[6],inactive
same,Potency,[3],inactive
same,Potency,[7],inactive
same,outcome,[8],inactive
same,outcome,[9],inactive
same,outcome,[10],inactive
same,outcome,[11],inactive
NNCc1cccc(O)c1,outcome,[12],inactive
same,"activity change, negative = inhibition",[13],-15.7%
same,outcome,[14],inactive
same,outcome,[6],inactive
same,Potency,[7],10000 nM (active)
same,outcome,[8],inactive
same,outcome,[9],inactive
same,outcome,[10],inactive
same,outcome,[11],inactive
NCC#Cc1ccccc1,outcome,[12],inactive
same,"activity change, negative = inhibition",[13],3.19%
same,outcome,[14],inactive
same,outcome,[6],inactive
same,Potency,[4],inactive
same,Potency,[7],inactive
same,outcome,[8],inactive
same,outcome,[9],inactive
same,outcome,[10],inactive
same,outcome,[11],inactive

# — PubChem BioAssay (NCATS)
